High-throughput results as filed in PubChem BioAssay.
Most compounds without a hit are left out; they make up all but 2.8% or so of the library.
Pol iota inh = DNA polymerase iota (human) inhibition; Pol iota fluorescent replication assay, 10 min; Potency, µM (doses to about 115 µM), for the others: at the highest dose activity, negative = inhibition, hits mostly inhibitors; hit rate 1% among 390,000; Q9UNA4; AID 588590; also: potency is read from the fitted curve at half-maximal effect
Target sequence (Q9UNA4 whole entry, looked up): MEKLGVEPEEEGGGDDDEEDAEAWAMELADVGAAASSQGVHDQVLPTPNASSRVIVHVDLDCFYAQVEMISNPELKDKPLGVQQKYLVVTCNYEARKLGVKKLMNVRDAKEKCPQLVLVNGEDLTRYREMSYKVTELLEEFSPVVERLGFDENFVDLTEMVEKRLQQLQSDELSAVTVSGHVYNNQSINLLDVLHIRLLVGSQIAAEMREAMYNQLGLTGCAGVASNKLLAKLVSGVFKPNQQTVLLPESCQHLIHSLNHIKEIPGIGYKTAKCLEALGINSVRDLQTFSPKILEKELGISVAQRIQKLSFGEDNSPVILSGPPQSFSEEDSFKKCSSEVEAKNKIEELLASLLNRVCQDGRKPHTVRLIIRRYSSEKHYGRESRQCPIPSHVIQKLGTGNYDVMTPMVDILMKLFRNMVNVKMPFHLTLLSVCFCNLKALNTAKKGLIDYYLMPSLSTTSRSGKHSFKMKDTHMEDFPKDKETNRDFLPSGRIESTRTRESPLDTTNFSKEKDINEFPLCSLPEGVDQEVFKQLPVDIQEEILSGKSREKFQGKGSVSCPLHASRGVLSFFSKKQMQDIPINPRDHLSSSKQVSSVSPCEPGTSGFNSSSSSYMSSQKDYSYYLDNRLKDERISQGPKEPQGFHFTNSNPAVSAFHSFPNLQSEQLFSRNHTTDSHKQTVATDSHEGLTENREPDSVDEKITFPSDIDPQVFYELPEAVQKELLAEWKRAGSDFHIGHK
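Pol iota at 10 nM preincubated 15 min with compounds at room temperature; reaction started with fluorescent substrate, 50 nM final. Fluorescence read kinetically at 0 and 10 min; buffer-only wells as negative control.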
Pol eta inh-1 = DNA polymerase eta (human) inhibition. Q9Y253. recombinant Pol eta, fluorescent DNA replication assay. Potency, µM (series often up to 114 µM), for the others: top-dose activity change, negative = inhibition, actives largely listed as inhibitors. hit rate 1.2% among 390,000; also: potency is read from the fitted curve at half-maximal effect; % is scaled to controls: 0 for no effect and ±100 for the full control effect
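Fluorescent replication assay: 50 nM final substrate added after a 15 min room-temperature compound preincubation with 10 nM enzyme. Signal taken at 0 min and again at 10 min.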
POLB inh = blocks human DNA polymerase beta activity; Pol beta primer extension/strand displacement, fluorescence kinetic; Potency, µM (doses to about 114 µM), for the others: top-dose activity change, negative = inhibition, hits mostly inhibitors; hit rate 1.3% among 340,000; AID 485314; also: potency is read from the fitted curve at half-maximal effect; % is scaled to controls: 0 for no effect and ±100 for the full control effect
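Reaction started by 50 nM substrate onto compound-treated Pol beta (10 nM, 15 min preincubation, room temperature); plates read at 0 min and 10 min. Normalized concentration-effect data fitted by four-parameter Hill equation.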
WRN helicase inh = inhibitors of human WRN helicase; Q14191; WRN helicase unwinding, fluorescent forked duplex, kinetic; Potency, µM (top dose mostly 114 µM), for inactives: top-dose activity change, negative = inhibition, usual class: inhibitors; hit rate 0.46% among 360,000; also: potency is read from the fitted curve at half-maximal effect; % is scaled to controls: 0 for no effect and ±100 for the full control effect; nearly all actives have a fitted effect of over 55% in size
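Screening of the MLSMR collection measured strand separation of a quenched forked DNA duplex (100 nM) by 20 nM WRN with 2 mM ATP, all final. Compounds were preincubated with enzyme 15 min at room temperature.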
PI5P4Ka inh = blocks human PI5P4K alpha kinase activity; PI5P4Kalpha enzyme, ADP-Glo luminescence, 60 min; hits give low values; P48426; AID 652105; hit rate 1.2% among 330,000; max response, %; active = max response of -50% or lower; inconclusive = between -30% and -50%; inactive = -30% or higher; also: value at the top dose of about 77 µM; % is scaled to controls: 0 for no effect and ±100 for the full control effect
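Luminescence from ADP-Glo served as readout of PI5P4Kalpha activity in a qHTS format. Reaction: enzyme, substrate, compound, ATP at 5 microM final, 60 min at RT.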
Pol kappa inh-1 = inhibitors of human DNA polymerase kappa; purified Pol kappa, fluorescent DNA synthesis assay, 10 min; hit rate 0.53% among 400,000; Potency, µM (doses to about 107 µM), for the others: top-dose activity, negative = inhibition, most hits filed as inhibitors; also: potency is read from the fitted curve at half-maximal effect; % is scaled to controls: 0 for no effect and ±100 for the full control effect
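Enzyme at 10 nM met test compounds for 15 min at room temperature. Substrate addition (50 nM final) began the reaction, which was monitored by fluorescence at 0 and 10 min.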
HEK293 viability = HEK-293 cytotoxicity, GALK inhibitor secondary. shares compounds with Pol eta inh-1. Potency, µM (top dose mostly 46.1 µM), without a hit: at the top dose activity change, negative = cytotoxicity, most hits filed as inhibitors. hit rate 10% among 170. HEK-293 viability, ATP luminescence (CellTiter-Glo), 24/48 h. AID 2547; also: potency is read from the fitted curve at half-maximal effect; % is scaled to controls: 0 for no effect and ±100 for the full control effect
Pol kappa inh-2 = Pol kappa (human) inhibition, cherry-pick confirmation | shares compounds with Pol eta inh-1 | purified Pol-kappa, fluorescent strand-displacement substrate | Potency, µM, actives largely listed as inhibitors | hit rate 76% among 920; also: potency is read from the fitted curve at half-maximal effect
Pol eta inh-2 = Pol eta (human) inhibition, cherry-pick confirmation; shares compounds with Pol eta inh-1; Pol eta primer extension, TAMRA/BHQ fluorescence, 10 min; Potency, µM, actives largely listed as inhibitors; hit rate 64% among 2,600; also: potency is read from the fitted curve at half-maximal effect
An asterisk follows results filed as active; ? = inconclusive; . = not tested or not shown; [ ] = dose if it differs, or a comment. Unless noted, calls follow the shape of the dose curve; as a rule, active = well fitted curve in the direction sought with a large enough effect; inconclusive = small, poorly fitted or top-dose-only effect, or another doubt; inactive = no such curve, though single readings can be large; an effect the other way counts as inactive or inconclusive.

SMILES | Pol iota inh | Pol eta inh-1 | POLB inh | WRN helicase inh | PI5P4Ka inh | Pol kappa inh-1 | Pol eta inh-2 | others
COc1cccc(/C=N/NC(=O)c2cc(-c3cccn3C)n[nH]2)c1O | ? | -10% | ? | ? | ? | -32% | .
O=C(Cc1ccc(Br)cc1)Nc1ncc([N+](=O)[O-])s1 | ? | ? | ? | -6%[11.6 µM] | ? | -5% | ? | Pol kappa inh-2=?
CCC(C(=O)Nc1ccccc1)n1nc(-c2cc(C)ccc2C)ccc1=O (stereo not given) | 11% | -12% | 20% | . | . | -10% | .
Cc1ccc(C2N=C(Nc3nc4ccccc4o3)NC3=C2C(=O)CC(C)(C)C3)cc1 (stereo not given) | 8% | . | . | . | . | 11% | . | HEK293 viability=0%
O=C1NC(=S)S/C1=C\c1cc(Cl)ccc1Cl | ? | 40µM* | . | ? | -62* | -7% | . | Pol kappa inh-2=?
CCC(C)(C)C1CCc2c(sc(NC(=O)c3ccccc3C(=O)O)c2C#N)C1 (stereo not given) | 26% | ? | -34% | -35% | ? | -33% | . | Pol kappa inh-2=?
Cc1ccc(C)c(Nc2nc3c(S(=O)(=O)c4ccc(Br)cc4)nnn3c3ccsc23)c1 | 45µM* | -25% | 18µM* | . | . | ? | . | Pol kappa inh-2=21*
Cc1ccc(S(=O)(=O)N2[C@@H](c3ccc(Br)cc3)C(C(=O)O)=CC[C@H]2c2ccc(Cl)c(Cl)c2)cc1 | -25% | 89µM* | . | -20% | -16 | -18% | . | Pol kappa inh-2=?
Cc1ccc(NC(=O)CN2C(=O)COc3ccc(S(=O)(=O)N4CCOCC4)cc32)c(Cl)c1 | ? | -17% | 7% | . | . | -32% | .
COC(=O)c1sc(-c2ccc(C(C)(C)C)cc2)cc1NC(=O)c1ccccc1C(=O)O | -19% | 89µM* | ? | 2%[11.6 µM] | ? | 2% | . | Pol kappa inh-2=?
CCN(CC(=O)Nc1ccc(NC(C)=O)cc1)C(=O)CSc1ncnc2sc(C)c(C)c12 | ? | ? | . | -3%[11.6 µM] | ? | -18% | ?
Cc1nc2ccc(-c3nc4ccc(N)cc4[nH]3)cc2[nH]1 | 18µM* | ? | 13µM* | ? | -27 | 50µM* | . | Pol kappa inh-2=?
COc1cc2cc3c(N)c(C(=O)Nc4sc(C)c(C)c4C#N)sc3nc2cc1OC | 7.9µM* | 28µM* | 7.9µM* | ? | . | 32µM* | 30*
CCOC(=O)c1c2c(n(Cc3ccccc3)c1C)C(=O)C(=O)c1ccccc1-2 | 40µM* | 8.9µM* | . | -10% | 14 | -24% | 85*
COc1cccc(OC)c1OC(=O)C1CC(=O)N(c2ccc3c(c2)OCCO3)C1 (stereo not given) | 25µM* | 28µM* | . | -7%[11.6 µM] | ? | ? | ?
N#CCSc1nnc(SCC#N)s1 | ? | 20µM* | ? | ? | -75* | ? | 76*
Cc1cccc(NC(=O)c2sc3nc(-c4cc5ccc(O)cc5oc4=O)[nH]c(=O)c3c2C)c1 | 41% | ? | ? | . | . | -3% | ?
COc1cc(C(=O)Nc2nc3c(s2)Cc2c(Br)ccc(OC)c2-3)cc(OC)c1OC | 80% | . | 43% | . | . | -12% | .
CC1(C)CC(=O)C2=C(C1)NC(Nc1nc3ccccc3o1)=NC2c1ccccc1 (stereo not given) | 14% | . | . | . | . | 0% | . | HEK293 viability=-11%
CCc1ccc(-n2nc(C)c3c(C)cc(=O)n(CC(=O)N4CCCc5ccccc54)c32)cc1 | 1% | 5% | 22% | . | . | 1% | .
Oc1c(Br)cc(/C=N/Nc2ccc(Cl)nn2)cc1Br | ? | 22µM* | 50µM* | 45µM* | -93* | ? | 85*
CCn1c(CNC(=O)c2ccc(OC)cc2)nnc1SCC(=O)Nc1cccc(C)c1C | -5% | -6% | 9% | . | . | -4% | .
Cc1ccc(Cn2cc(S(=O)(=O)c3cccc(Cl)c3)c(=O)c3cc(F)c(N4CCCCC4)cc32)cc1 | 45% | -8% | 7% | . | . | 7% | .
COc1ccc(CNC(=O)c2ccc3c(c2)N(Cc2cccc(Cl)c2)C(=O)c2ccccc2S3)c(OC)c1 | 4% | -17% | -26% | . | . | 3%[60.1 µM] | .
N=C1/C(=C\c2ccc(OC(=O)c3ccc(F)cc3)cc2)C(=O)N=C2SC(N3CCCC3)=NN12 | -12% | 56µM* | -1% | -10%[11.6 µM] | -23 | -27% | . | Pol kappa inh-2=67*
SMILES | Pol iota inh | Pol eta inh-1 | POLB inh | WRN helicase inh | PI5P4Ka inh | Pol kappa inh-1 | Pol eta inh-2 | others
COC(=O)c1ccccc1N(C)S(=O)(=O)c1cc2c3c(c1)CC(=O)N3CCC2 | 7% | -16% | 1% | . | . | -1%[60.1 µM] | .
Cc1ccc(-c2noc(-c3nnn(CC(=O)Nc4ccc(C)c(Cl)c4)c3N)n2)cc1 | 11% | . | 37% | . | . | -6% | .
O=C(O)c1ccc(N/N=C/c2cc3ccccc3nc2Cl)cc1 | 10% | 45µM* | -28% | -10%[11.6 µM] | -9 | -24% | ?
C=Nc1ccc(/C=C/c2ccnc3ccccc23)cc1 | 30% | . | . | . | . | -19% | .
Cc1ccc2nc(/C=C/c3ccc(N(C)C)cc3)ccc2c1 | 64% | . | . | . | . | 7% | .
N#C/C(=C\c1cccnc1)C(=O)Nc1ccccc1 | 81% | -18% | -7% | 8% | -8 | -8% | .
O=C(C1Cc2ccccc2CN1C(=O)c1ccccc1)N1CCN(c2ccccc2)CC1 (stereo not given) | ? | 79µM* | 32µM* | -7%[11.6 µM] | -24 | ? | 76* | Pol kappa inh-2=?
CCc1ccc(C2=C(C)C(N3CCC(C(=O)NCc4ccc(C)o4)CC3)=NS2(=O)=O)cc1 | 3% | . | 6% | . | . | -10% | .
COc1cccc(CNC(=O)Cn2c(=O)cc(C(F)(F)F)c3c(C)nn(C)c32)c1OC | 0% | -19% | 2% | . | . | 0% | .
COc1ccc(C2N=C(Nc3nc4ccccc4o3)NC3=C2C(=O)CC(C)(C)C3)cc1 (stereo not given) | 9% | . | . | . | . | -15% | . | HEK293 viability=-16%
CN(C)C(=O)c1ccc(/C=C/c2ccnc3ccccc23)cc1 | 4% | . | . | . | . | -23% | .
COc1ccc(NC(=O)c2cc(S(=O)(=O)NCCC3=CCCCC3)ccc2F)cc1 | -3% | -25% | -10% | . | . | 0%[60.1 µM] | .
COc1ccc(NC(=O)c2c[nH]n3c(=O)cc(C4CCN(C(=O)OC(C)(C)C)CC4)nc23)cc1Cl | 23% | 89µM* | -3% | -5% | 2 | -7% | 85* | Pol kappa inh-2=75*
